Assay results: PubChem BioAssay AID651642 (Sanford-Burnham Center for Chemical Genomics, 2012)
Activity calls are given as the source filed them.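 The calls were made as follows: active = average half-effect concentration of 10 µM or less in every one of the four cell panels; inactive = the rest.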

system: H9c2; assay: protection of cardiomyocytes from stress damage, SAR follow-up, cell-based, panel, H9c2 and HL-1, H2O2, 2-deoxyglucose, ATP luminescence (AID 651642); conditions: H9c2/HL-1 cardiomyocyte 2-deoxyglucose damage, mean of runs, with 2-deoxyglucose

Compound	outcome
COc1ccc2c(c1OC)C(=O)N1c3ccccc3C(=O)N(Cc3ccccc3Cl)C21 (configuration not stated)	inactive
COc1ccc2c(c1OC)C(=O)N1c3ccccc3C(=O)N(Cc3ccccc3F)C21 (configuration not stated)	inactive
COc1cc(-c2cc(C(=O)Nc3cccc(C(C)=O)c3)c3cc(C)ccc3n2)cc(OC)c1OC	inactive
COc1cc(-c2cc(C(=O)Nc3cccc(C(=O)NCc4ccccc4)c3)c3ccccc3n2)cc(OC)c1OC	active
COc1cc(-c2cc(C(=O)NCC(=O)Nc3cccc(C(C)=O)c3)c3ccccc3n2)cc(OC)c1OC	active
COc1cc(-c2cc(C(=O)Nc3cccc(C(=O)N(C)C)c3)c3ccccc3n2)cc(OC)c1OC	inactive
COc1ccc2c(c1OC)C(=O)N1c3ccccc3C(=O)N(Cc3ccc(F)cc3)C21 (configuration not stated)	inactive
CCOC(=O)c1ccc(NC(=O)c2cc(-c3cc(OC)c(OC)c(OC)c3)nc3ccccc23)cc1	inactive
COc1cc(-c2cc(C(=O)NCC(=O)Nc3cccc(C(C)=O)c3)c3cc(C)ccc3n2)cc(OC)c1OC	inactive
COc1cc(-c2cc(C(=O)NCC(=O)Nc3cccc(C(C)=O)c3)c3cc(F)ccc3n2)cc(OC)c1OC	active
CCOC(=O)c1cccc(NC(=O)CNC(=O)c2cc(-c3cc(OC)c(OC)c(OC)c3)nc3ccc(F)cc23)c1	active
COc1cc(-c2cc(C(=O)Nc3cccc(C(=O)N4CCOCC4)c3)c3ccccc3n2)cc(OC)c1OC	inactive
CCOC(=O)c1cccc(NC(=O)c2cc(-c3cc(OC)c(OC)c(OC)c3)nc3ccc(Br)cc23)c1	inactive
COc1ccc2nc(-c3cc(OC)c(OC)c(OC)c3)cc(C(=O)NCC(=O)Nc3cccc(C(C)=O)c3)c2c1	active
CCOC(=O)c1cccc(NC(=O)c2cc(-c3cc(OC)c(OC)c(OC)c3)nc3ccc(C)cc23)c1	inactive
COc1ccc2c(c1OC)C(=O)N1c3ccccc3C(=O)N(Cc3cccc(F)c3)C21 (configuration not stated)	inactive

Compound	outcome
COc1ccc2c(c1OC)C(=O)N1c3ccccc3C(=O)N(Cc3ccccc3)C21 (configuration not stated)	inactive
CCOC(=O)c1cccc(NC(=O)c2cc(-c3cc(OC)c(OC)c(OC)c3)nc3c(Cl)cccc23)c1	inactive
CCOC(=O)c1cccc(NC(=O)c2cc(-c3cc(OC)c(OC)c(OC)c3)nc3ccc(F)cc23)c1	inactive
CCOC(=O)c1cccc(NC(=O)CNC(=O)c2cc(-c3cc(OC)c(OC)c(OC)c3)nc3ccccc23)c1	inactive
COC(=O)CNC(=O)c1cc(-c2cc(OC)c(OC)c(OC)c2)nc2ccccc12	inactive
COc1ccc2c(c1OC)C(=O)N1c3ccccc3C(=O)N(Cc3cccc(Cl)c3Cl)C21 (configuration not stated)	active
CCOC(=O)c1cccc(NC(=O)CNC(=O)c2cc(-c3cc(OC)c(OC)c(OC)c3)nc3ccc(OC)cc23)c1	active
COc1ccc2nc(-c3cc(OC)c(OC)c(OC)c3)cc(C(=O)NCC(=O)Nc3ccc(C(C)=O)cc3)c2c1	active
COc1cc(-c2cc(C(=O)NCC(=O)Nc3cccc(C(C)=O)c3)c3cc(Br)ccc3n2)cc(OC)c1OC	active
COc1ccc2c(c1OC)C(=O)N1c3ccccc3C(=O)N(Cc3ccncc3)C21 (configuration not stated)	inactive
COc1ccc2c(c1OC)C(=O)N1c3ccccc3C(=O)N(Cc3cccc(Br)c3)C21 (configuration not stated)	inactive
CCOC(=O)c1cccc(NC(=O)CNC(=O)c2cc(-c3cc(OC)c(OC)c(OC)c3)nc3ccc(Br)cc23)c1	active
CCOC(=O)c1ccccc1NC(=O)c1cc(-c2cc(OC)c(OC)c(OC)c2)nc2ccccc12	inactive
COc1cc(-c2cc(C(=O)Nc3cccc(C(C)=O)c3)c3ccc(Cl)cc3n2)cc(OC)c1OC	inactive
COc1ccc2c(c1OC)C(=O)N1c3ccccc3C(=O)N(Cc3ccccc3C)C21 (configuration not stated)	inactive
COc1ccc(NC(=O)CNC(=O)c2cc(-c3cc(OC)c(OC)c(OC)c3)nc3ccccc23)cc1	inactive
